# From the supplement of paper PMC7261846
# Structures can show the parent of a compound that is named as a salt. ± gives the uncertainty stated by the source.
# System: Candida albicans SNY425 biofilm
# Assay: biofilm OD600 with compound plus antifungal (OD600 (absorbance)); higher = more biofilm remaining
# [1] = assay detail: disruption of 24-h mature biofilm (compound + antifungal for a second 24 h)
# [2] = assay detail: sustained inhibition (compound + antifungal during 90-min adherence and 24-h growth)
SMILES,biofilm OD600 [1],biofilm OD600 [2]
CCOC(=O)c1ccc(OC(=O)CCCCCNC(=N)N)cc1 [Gabexate mesylate] + OC(Cn1cncn1)(Cn1cncn1)c1ccc(F)cc1F [fluconazole] (first compound 12.5 µM),0.267 ± 0.013,0.116 ± 0.0062
CC(NC(=O)C(Cc1ccccc1)NC(=O)OCc1ccccc1)C(=O)CF (stereo not given) + CC[C@H](C)C[C@H](C)CCCCCCCCC(=O)N[C@H]1C[C@@H](O)[C@@H](NCCN)NC(=O)[C@@H]2[C@@H](O)CCN2C(=O)[C@H]([C@H](O)CCN)NC(=O)[C@H]([C@H](O)[C@@H](O)c2ccc(O)cc2)NC(=O)[C@@H]2C[C@@H](O)CN2C(=O)[C@H]([C@@H](C)O)NC1=O [caspofungin] (first compound 12.5 µM),0.3 ± 0.005,0.185 ± 0.0046
"O=c1oc(Cl)c(Cl)c2ccccc12 [3,4-Dichloroisocoumarin] + C[C@@H]1[C@H](O)[C@@H](C)/C=C/C=C/C=C/C=C/C=C/C=C/C=C/[C@H](O[C@@H]2O[C@H](C)[C@@H](O)[C@H](N)[C@@H]2O)C[C@@H]2O[C@](O)(C[C@@H](O)C[C@@H](O)[C@H](O)CC[C@@H](O)C[C@@H](O)CC(=O)O[C@H]1C)C[C@H](O)[C@H]2C(=O)O [amphotericin B] (first compound 12.5 µM)",0.252 ± 0.013,0.196 ± 0.0087
O=C1Nc2ccc([N+](=O)[O-])cc2C1=O [5-Nitroisatin] + CC[C@H](C)C[C@H](C)CCCCCCCCC(=O)N[C@H]1C[C@@H](O)[C@@H](NCCN)NC(=O)[C@@H]2[C@@H](O)CCN2C(=O)[C@H]([C@H](O)CCN)NC(=O)[C@H]([C@H](O)[C@@H](O)c2ccc(O)cc2)NC(=O)[C@@H]2C[C@@H](O)CN2C(=O)[C@H]([C@@H](C)O)NC1=O [caspofungin] (first compound 12.5 µM),0.255 ± 0.0081,0.156 ± 0.013
"Nc1ccc(CC(CC(=O)O)C(=O)O)cc1 [4-Amino-D, L-benzylsuccinic acid] + C[C@@H]1[C@H](O)[C@@H](C)/C=C/C=C/C=C/C=C/C=C/C=C/C=C/[C@H](O[C@@H]2O[C@H](C)[C@@H](O)[C@H](N)[C@@H]2O)C[C@@H]2O[C@](O)(C[C@@H](O)C[C@@H](O)[C@H](O)CC[C@@H](O)C[C@@H](O)CC(=O)O[C@H]1C)C[C@H](O)[C@H]2C(=O)O [amphotericin B] (first compound 12.5 µM)",0.293 ± 0.0096,0.185 ± 0.0047
CC(C)C[C@H](NP(=O)(O)O[C@@H]1O[C@@H](C)[C@H](O)[C@@H](O)[C@H]1O)C(=O)N[C@@H](Cc1c[nH]c2ccccc12)C(=O)O [Phosphoramidon] + OC(Cn1cncn1)(Cn1cncn1)c1ccc(F)cc1F [fluconazole] (first compound 12.5 µM),0.255 ± 0.0097,0.156 ± 0.0037
CCCCCCCCCC(=O)N[C@@H](CCCN=C(N)N)C(=O)N[C@H](C(=O)N[C@@H](CCCCN)C(=O)N[C@@H](CCCN=C(N)N)C(=O)CCl)C(C)C + C[C@@H]1[C@H](O)[C@@H](C)/C=C/C=C/C=C/C=C/C=C/C=C/C=C/[C@H](O[C@@H]2O[C@H](C)[C@@H](O)[C@H](N)[C@@H]2O)C[C@@H]2O[C@](O)(C[C@@H](O)C[C@@H](O)[C@H](O)CC[C@@H](O)C[C@@H](O)CC(=O)O[C@H]1C)C[C@H](O)[C@H]2C(=O)O [amphotericin B] (first compound 4 µM),0.261 ± 0.0041,0.188 ± 0.0044
CCC[C@@]1(CCc2ccccc2)CC(O)=C([C@H](CC)c2cccc(NS(=O)(=O)c3ccc(C(F)(F)F)cn3)c2)C(=O)O1 [tipranavir] + C[C@@H]1[C@H](O)[C@@H](C)/C=C/C=C/C=C/C=C/C=C/C=C/C=C/[C@H](O[C@@H]2O[C@H](C)[C@@H](O)[C@H](N)[C@@H]2O)C[C@@H]2O[C@](O)(C[C@@H](O)C[C@@H](O)[C@H](O)CC[C@@H](O)C[C@@H](O)CC(=O)O[C@H]1C)C[C@H](O)[C@H]2C(=O)O [amphotericin B] (first compound 12.5 µM),0.264 ± 0.0073,0.185 ± 0.0069
CC(C)(C)NC(=O)[C@@H]1C[C@@H]2CCCC[C@@H]2CN1C[C@@H](O)[C@H](Cc1ccccc1)NC(=O)[C@H](CC(N)=O)NC(=O)c1ccc2ccccc2n1 [saquinavir] + C[C@@H]1[C@H](O)[C@@H](C)/C=C/C=C/C=C/C=C/C=C/C=C/C=C/[C@H](O[C@@H]2O[C@H](C)[C@@H](O)[C@H](N)[C@@H]2O)C[C@@H]2O[C@](O)(C[C@@H](O)C[C@@H](O)[C@H](O)CC[C@@H](O)C[C@@H](O)CC(=O)O[C@H]1C)C[C@H](O)[C@H]2C(=O)O [amphotericin B] (first compound 12.5 µM),0.243 ± 0.0076,0.0922 ± 0.0023
Cc1ccc(S(=O)(=O)N[C@@H](Cc2ccccc2)C(=O)CCl)cc1 + CC[C@H](C)C[C@H](C)CCCCCCCCC(=O)N[C@H]1C[C@@H](O)[C@@H](NCCN)NC(=O)[C@@H]2[C@@H](O)CCN2C(=O)[C@H]([C@H](O)CCN)NC(=O)[C@H]([C@H](O)[C@@H](O)c2ccc(O)cc2)NC(=O)[C@@H]2C[C@@H](O)CN2C(=O)[C@H]([C@@H](C)O)NC1=O [caspofungin] (first compound 4 µM),0.251 ± 0.011,0.152 ± 0.013
O=C[C@@H]1CCCN1C(=O)[C@@H]1CCCN1C(=O)OCc1ccccc1 [Z-Prolyl-prolinal] + CC[C@H](C)C[C@H](C)CCCCCCCCC(=O)N[C@H]1C[C@@H](O)[C@@H](NCCN)NC(=O)[C@@H]2[C@@H](O)CCN2C(=O)[C@H]([C@H](O)CCN)NC(=O)[C@H]([C@H](O)[C@@H](O)c2ccc(O)cc2)NC(=O)[C@@H]2C[C@@H](O)CN2C(=O)[C@H]([C@@H](C)O)NC1=O [caspofungin] (first compound 12.5 µM),0.261 ± 0.0097,0.153 ± 0.0098
COC(=O)C[C@H](NC(=O)[C@H](C)NC(=O)[C@@H](NC(=O)OCc1ccccc1)C(C)C)C(=O)CF + C[C@@H]1[C@H](O)[C@@H](C)/C=C/C=C/C=C/C=C/C=C/C=C/C=C/[C@H](O[C@@H]2O[C@H](C)[C@@H](O)[C@H](N)[C@@H]2O)C[C@@H]2O[C@](O)(C[C@@H](O)C[C@@H](O)[C@H](O)CC[C@@H](O)C[C@@H](O)CC(=O)O[C@H]1C)C[C@H](O)[C@H]2C(=O)O [amphotericin B] (first compound 12.5 µM),0.296 ± 0.013,0.184 ± 0.011
CC(C)C[C@H](NC(=O)[C@@H](O)[C@H](N)Cc1ccccc1)C(=O)O [Bestatin·HCl] + CC[C@H](C)C[C@H](C)CCCCCCCCC(=O)N[C@H]1C[C@@H](O)[C@@H](NCCN)NC(=O)[C@@H]2[C@@H](O)CCN2C(=O)[C@H]([C@H](O)CCN)NC(=O)[C@H]([C@H](O)[C@@H](O)c2ccc(O)cc2)NC(=O)[C@@H]2C[C@@H](O)CN2C(=O)[C@H]([C@@H](C)O)NC1=O [caspofungin] (first compound 12.5 µM),0.283 ± 0.013,0.187 ± 0.0098
NC(=O)c1cccc(-c2cccc(OC(=O)NC3CCCCC3)c2)c1 + OC(Cn1cncn1)(Cn1cncn1)c1ccc(F)cc1F [fluconazole] (first compound 12.5 µM),0.283 ± 0.0052,0.118 ± 0.0073
CCC[C@@]1(CCc2ccccc2)CC(O)=C([C@H](CC)c2cccc(NS(=O)(=O)c3ccc(C(F)(F)F)cn3)c2)C(=O)O1 [tipranavir] + OC(Cn1cncn1)(Cn1cncn1)c1ccc(F)cc1F [fluconazole] (first compound 12.5 µM),0.256 ± 0.0057,0.143 ± 0.0085
COC(=O)N[C@H](C(=O)N[C@@H](Cc1ccccc1)[C@@H](O)CN(Cc1ccc(-c2ccccn2)cc1)NC(=O)[C@@H](NC(=O)OC)C(C)(C)C)C(C)(C)C [atazanavir] + OC(Cn1cncn1)(Cn1cncn1)c1ccc(F)cc1F [fluconazole] (first compound 12.5 µM),0.267 ± 0.012,0.173 ± 0.0039
O=C(O[C@@H]1Cc2c(O)cc(O)cc2O[C@@H]1c1cc(O)c(O)c(O)c1)c1cc(O)c(O)c(O)c1 [Epigallocatechin gallate] + C[C@@H]1[C@H](O)[C@@H](C)/C=C/C=C/C=C/C=C/C=C/C=C/C=C/[C@H](O[C@@H]2O[C@H](C)[C@@H](O)[C@H](N)[C@@H]2O)C[C@@H]2O[C@](O)(C[C@@H](O)C[C@@H](O)[C@H](O)CC[C@@H](O)C[C@@H](O)CC(=O)O[C@H]1C)C[C@H](O)[C@H]2C(=O)O [amphotericin B] (first compound 12.5 µM),0.27 ± 0.017,0.231 ± 0.014
CC(C)c1nc(CN(C)C(=O)N[C@H](C(=O)N[C@@H](Cc2ccccc2)C[C@H](O)[C@H](Cc2ccccc2)NC(=O)OCc2cncs2)C(C)C)cs1 [ritonavir] + OC(Cn1cncn1)(Cn1cncn1)c1ccc(F)cc1F [fluconazole] (first compound 12.5 µM),0.249 ± 0.0077,0.168 ± 0.014
Cc1c(O)cccc1C(=O)N[C@@H](CSc1ccccc1)[C@H](O)CN1C[C@H]2CCCC[C@H]2C[C@H]1C(=O)NC(C)(C)C [nelfinavir] + OC(Cn1cncn1)(Cn1cncn1)c1ccc(F)cc1F [fluconazole] (first compound 12.5 µM),0.255 ± 0.0099,0.121 ± 0.018
CC(C)C[C@H](NC(=O)N[C@H](C(=O)N[C@@H](CCC(N)=O)C(=O)N[C@@H](C)C=O)[C@@H]1CCNC(=N)N1)C(=O)O [Elastatinal] + OC(Cn1cncn1)(Cn1cncn1)c1ccc(F)cc1F [fluconazole] (first compound 12.5 µM),0.249 ± 0.0066,0.16 ± 0.014
